Reference: article PMC5540273 (PLoS ONE, 2017)

Experiments:
Conditions in all cases: concentration: 1 μM, replicates: in singlicate; n = 1
MAP3K3 = system: MAP3K3
MAP3K4 = system: MAP3K4
MAP4K2 = system: MAP4K2
MAP4K3 = system: MAP4K3
MAP4K4 = system: MAP4K4
MAP4K5 = system: MAP4K5
MAPKAPK2 = system: MAPKAPK2
MAPKAPK5 = system: MAPKAPK5
MARK1 = system: MARK1
MARK2 = system: MARK2
MARK3 = system: MARK3
MARK4 = system: MARK4
MAST1 = system: MAST1
MEK1 = system: T1, MEK1
T1 construct: gene MAP2K1

MEK2 = system: T2, MEK2
T2 construct: gene MAP2K2

MEK3 = system: T3, MEK3
T3 construct: gene MAP2K3

MEK4 = system: T4, MEK4
T4 construct: gene MAP2K4

MEK5 = system: T5, MEK5
T5 construct: gene MAP2K5

MEK6 = system: T6, MEK6
T6 construct: gene MAP2K6

MELK = system: MELK

Measured: %Inh
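Further: KINOMEscan kinase panel screen.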

C[C@@H]1CCN(C(=O)CO)C[C@@H]1N(C)c1ncnc2[nH]ccc12
7%: MAP3K3
3%: MEK6
5%: MAP3K4 | MAST1
12%: MEK5
0%: all other assays above

Cl.Cl.c1ccc(-c2cc3ccncc3cc2OC2CCNCC2)cc1 [GSK1122999]
25%: MAPKAPK2
23%: MEK4
17%: MELK
16%: MEK5
18%: MAP3K4
10%: MAP4K4
5%: MARK4 | MEK2
0%: all other assays above

O=C(CCO)NCCn1ccc2ncnc(Nc3ccc(Oc4cccc(C(F)(F)F)c4)c(Cl)c3)c21
34%: MEK2
99.4%: MEK5
3%: MAP4K3 | MAP4K4
4%: MARK2
0%: all other assays above

Cl.O=S(=O)(c1cccc(F)c1)c1ccc(Nc2ncnc3cc(Br)sc23)cc1Cl [GSK306886]
26%: MEK5
22%: MEK4
9%: MAP3K4
6%: MEK2
1%: MARK4
38%: MEK6
0%: all other assays above
